Source: PubChem BioAssay
Active and inactive are the calls of the source.

Experiments:
[1] = binders of probe aFSTL3 on microarray, primary screen, stem cell growth factor project, biochemical, small-molecule microarray, fluorescence 635/667 (AID 1064); settings: higher = more signal;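 further: measures binding of the biotinylated anti-FSTL3 antibody to printed compounds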
[2] = binders from COS7 lysate, DM2A8 probe, primary screen, torsin A project, cell lysate, small-molecule microarray, fluorescence 635/667 (AID 1065); settings: higher = more signal, COS7 lysate expressing mutant human TOR1A
[3] = binders of probe aFGF2 on microarray, primary screen, stem cell growth factor project, biochemical, small-molecule microarray, fluorescence 635/667 (AID 1067); settings: higher = more signal;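 further: measures binding of biotinylated aFGF2 protein to printed compounds on slides; z-score merges feature fluorescence and signal-to-noise across triplicate slides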
[4] = binders of probe aFGF10 on microarray, primary screen, stem cell growth factor project, biochemical, small-molecule microarray, fluorescence 635/667 (AID 1071); settings: higher = more signal;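 further: score merges 667 nm spot intensity and signal to noise from triplicate slides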
[5] = molecular target: Neurogenic locus notch homolog protein 2 (Homo sapiens) (UniProt Q04721); assay: Notch2 binders on small-molecule microarrays, primary screen, biochemical, small-molecule microarray, 635 nm fluorescence, stem cell growth factors (AID 1073); settings: Notch2 binding, higher = more signal
[6] = molecular target: Pro-neuregulin-1, membrane-bound isoform (Homo sapiens) (UniProt Q02297); assay: NRG1 binders on small-molecule microarrays, primary screen, psychiatric disease protein project, biochemical, small-molecule microarray, fluorescence 635/667 (AID 1075); settings: NRG1 binding, 635 nm fluorescence, higher = more signal;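 further: score combines 667 nm spot fluorescence with signal to noise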
[7] = system: Neuregulin-1 EGF-like domain; assay: binders of neuregulin-1 EGF-like domain, primary screen, biochemical, small-molecule microarray, 635 nm fluorescence (AID 1081); settings: small-molecule microarray binding, higher = more signal;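 further: binding of the protein to compounds printed on small-molecule microarray slides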
[8] = FRG1 promoter luciferase signal modulators, primary screen, FRG1 inhibition for FSHD, cell-based, C2C12 myotubes, firefly/Renilla luciferase, luminescence (AID 1084); settings: higher = more signal, called active from +8 up or from −8 down
[9] = binders of probe aFST on microarray, primary screen, stem cell growth factor project, biochemical, small-molecule microarray, fluorescence 635/667 (AID 1086); settings: higher = more signal;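 further: score merges 667 nm fluorescence with signal-to-noise of each printed compound spot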
[10] = binders of probe aHhip on microarray, primary screen, stem cell growth factor project, biochemical, small-molecule microarray, fluorescence 635/667 (AID 1087); settings: higher = more signal;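 further: score merges spot fluorescence at 667nm with spot signal to noise ratio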

Chain of Neurogenic locus notch homolog protein 2 (Homo sapiens) (Q04721 whole entry, looked up, canonical isoform): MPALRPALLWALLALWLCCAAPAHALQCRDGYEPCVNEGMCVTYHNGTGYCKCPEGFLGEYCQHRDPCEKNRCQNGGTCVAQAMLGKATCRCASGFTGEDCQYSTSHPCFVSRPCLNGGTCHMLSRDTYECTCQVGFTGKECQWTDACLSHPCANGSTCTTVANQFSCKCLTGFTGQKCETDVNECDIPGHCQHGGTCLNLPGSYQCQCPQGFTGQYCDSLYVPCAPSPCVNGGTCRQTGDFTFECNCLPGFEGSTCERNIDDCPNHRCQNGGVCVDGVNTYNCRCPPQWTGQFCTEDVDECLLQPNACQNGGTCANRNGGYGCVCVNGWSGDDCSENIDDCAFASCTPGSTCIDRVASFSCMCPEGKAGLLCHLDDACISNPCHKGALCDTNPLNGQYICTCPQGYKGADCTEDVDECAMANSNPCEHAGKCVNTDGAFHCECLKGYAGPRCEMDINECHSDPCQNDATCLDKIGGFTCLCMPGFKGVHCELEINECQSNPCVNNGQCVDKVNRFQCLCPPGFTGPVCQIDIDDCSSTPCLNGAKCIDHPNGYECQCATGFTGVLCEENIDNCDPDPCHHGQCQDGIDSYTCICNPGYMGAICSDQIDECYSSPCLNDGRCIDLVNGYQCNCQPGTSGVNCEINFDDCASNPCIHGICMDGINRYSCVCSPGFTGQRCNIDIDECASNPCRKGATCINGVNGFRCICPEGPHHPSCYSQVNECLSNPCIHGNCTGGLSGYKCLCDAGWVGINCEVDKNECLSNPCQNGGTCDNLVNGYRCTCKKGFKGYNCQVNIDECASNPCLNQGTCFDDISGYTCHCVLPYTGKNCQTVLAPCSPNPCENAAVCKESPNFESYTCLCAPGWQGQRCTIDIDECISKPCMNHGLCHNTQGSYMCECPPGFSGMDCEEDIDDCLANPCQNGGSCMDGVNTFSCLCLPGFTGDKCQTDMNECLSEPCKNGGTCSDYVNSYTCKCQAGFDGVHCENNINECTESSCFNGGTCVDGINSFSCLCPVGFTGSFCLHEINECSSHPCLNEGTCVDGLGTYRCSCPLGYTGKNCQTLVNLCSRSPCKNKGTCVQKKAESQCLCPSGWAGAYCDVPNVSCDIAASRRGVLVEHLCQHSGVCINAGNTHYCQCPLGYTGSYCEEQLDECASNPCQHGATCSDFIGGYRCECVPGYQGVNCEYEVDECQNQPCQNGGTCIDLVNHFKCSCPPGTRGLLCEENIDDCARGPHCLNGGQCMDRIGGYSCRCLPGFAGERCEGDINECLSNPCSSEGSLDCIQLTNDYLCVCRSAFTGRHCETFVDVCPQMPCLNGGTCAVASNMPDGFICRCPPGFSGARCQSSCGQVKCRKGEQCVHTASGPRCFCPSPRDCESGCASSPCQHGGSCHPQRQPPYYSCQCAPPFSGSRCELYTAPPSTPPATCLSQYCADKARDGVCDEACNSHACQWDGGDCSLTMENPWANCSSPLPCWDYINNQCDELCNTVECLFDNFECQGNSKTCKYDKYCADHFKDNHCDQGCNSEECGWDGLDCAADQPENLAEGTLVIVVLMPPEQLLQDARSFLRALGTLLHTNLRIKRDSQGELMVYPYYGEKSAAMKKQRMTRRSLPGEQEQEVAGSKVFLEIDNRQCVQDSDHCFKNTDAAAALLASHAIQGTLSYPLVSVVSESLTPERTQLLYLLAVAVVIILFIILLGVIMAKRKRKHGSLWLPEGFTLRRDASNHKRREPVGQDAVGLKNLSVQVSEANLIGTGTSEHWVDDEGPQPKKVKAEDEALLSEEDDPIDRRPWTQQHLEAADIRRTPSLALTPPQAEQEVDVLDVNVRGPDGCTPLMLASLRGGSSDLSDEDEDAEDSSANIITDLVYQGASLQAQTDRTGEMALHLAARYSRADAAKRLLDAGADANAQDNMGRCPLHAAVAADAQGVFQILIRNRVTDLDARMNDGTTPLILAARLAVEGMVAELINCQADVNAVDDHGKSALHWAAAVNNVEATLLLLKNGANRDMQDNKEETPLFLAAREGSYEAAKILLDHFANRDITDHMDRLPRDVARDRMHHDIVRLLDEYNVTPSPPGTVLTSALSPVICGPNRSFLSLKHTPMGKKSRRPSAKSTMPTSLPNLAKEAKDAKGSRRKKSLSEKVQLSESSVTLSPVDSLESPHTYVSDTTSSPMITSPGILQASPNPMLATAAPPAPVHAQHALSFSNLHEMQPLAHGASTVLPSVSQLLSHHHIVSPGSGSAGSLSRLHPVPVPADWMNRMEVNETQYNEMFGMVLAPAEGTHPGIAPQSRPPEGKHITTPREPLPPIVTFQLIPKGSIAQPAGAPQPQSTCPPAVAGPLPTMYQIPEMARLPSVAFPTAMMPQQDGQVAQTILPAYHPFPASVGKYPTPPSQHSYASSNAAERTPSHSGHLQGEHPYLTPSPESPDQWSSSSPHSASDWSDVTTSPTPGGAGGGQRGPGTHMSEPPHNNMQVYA
Chain of Pro-neuregulin-1, membrane-bound isoform (Homo sapiens) (Q02297 whole entry, looked up, the tested form may be a part, canonical isoform): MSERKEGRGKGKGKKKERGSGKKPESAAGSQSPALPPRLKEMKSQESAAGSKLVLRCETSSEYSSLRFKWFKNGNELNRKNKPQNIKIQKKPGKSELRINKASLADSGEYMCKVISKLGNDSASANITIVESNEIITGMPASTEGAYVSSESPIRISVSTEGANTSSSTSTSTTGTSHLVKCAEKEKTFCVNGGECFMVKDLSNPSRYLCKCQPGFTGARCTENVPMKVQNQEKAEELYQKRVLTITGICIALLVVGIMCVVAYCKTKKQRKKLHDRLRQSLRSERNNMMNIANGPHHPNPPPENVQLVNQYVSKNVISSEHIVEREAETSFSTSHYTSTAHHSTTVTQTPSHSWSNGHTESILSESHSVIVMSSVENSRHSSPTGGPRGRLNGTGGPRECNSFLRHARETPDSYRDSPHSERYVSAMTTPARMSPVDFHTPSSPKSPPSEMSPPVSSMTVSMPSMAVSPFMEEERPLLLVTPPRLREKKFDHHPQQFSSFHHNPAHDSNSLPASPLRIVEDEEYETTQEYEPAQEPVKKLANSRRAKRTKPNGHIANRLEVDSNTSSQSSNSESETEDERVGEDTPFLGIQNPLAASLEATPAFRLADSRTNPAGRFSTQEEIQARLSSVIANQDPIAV

COC(=O)Cn1c(C(=O)N(C)C)cc2c1C[C@H]1CN(C(=O)c3ccccc3)[C@@](Cc3ccc(OC)cc3)(C(=O)OC)[C@@H]21
composite z-score [1]: 0.2 | composite z-score [2]: -0.195 | composite z-score [3]: 0.347 | composite z-score [4]: 1.25 | composite z-score [5]: 1.19 | composite z-score [6]: 2.13 | composite z-score [7]: 1.18 | z-score [8]: 0.296 (inactive) | composite z-score [9]: 0.513 | composite z-score [10]: 0.0053

C=C(/C(=C/C[C@H](OC(=O)c1ccncc1)c1ccccc1OCCO)c1cc(C(=O)OC)ccc1OC)C(C)C
composite z-score [1]: -0.0165 | composite z-score [2]: 0.229 | composite z-score [3]: -0.01 | composite z-score [4]: 0.605 | composite z-score [5]: 0.267 | composite z-score [6]: 1.1 | composite z-score [7]: 1.28 | z-score [8]: -1 (inactive) | composite z-score [9]: 0.265 | composite z-score [10]: -0.249

CCOC(=O)C[C@H]1[C@H](OC(=O)c2ccc(C(=O)c3ccccc3)cc2)[C@@H](NC(=O)c2ccc3ccccc3c2)c2cc(OCCCO)ccc2N1C(=O)c1ccc2ccccc2n1
composite z-score [1]: -0.432 | composite z-score [2]: 0.761 | composite z-score [3]: -0.101 | composite z-score [4]: 0.746 | composite z-score [5]: 0.5 | composite z-score [6]: 0.43 | composite z-score [7]: 0.53 | z-score [8]: 0.476 (inactive) | composite z-score [9]: 0.392 | composite z-score [10]: -0.151

C=CCC(OC(C)=O)[C@@H]1[C@@H](N(Cc2cccc3ccccc23)C(=O)c2ccc(-c3ccccc3)cc2)c2cc(OCCCO)ccc2N1C(=O)c1ccc2ccccc2n1 (stereo not given in full)
composite z-score [1]: -0.093 | composite z-score [2]: 0.116 | composite z-score [3]: -0.0158 | composite z-score [4]: 0.0632 | composite z-score [5]: 0.285 | composite z-score [6]: 0.298 | composite z-score [7]: 0.037 | z-score [8]: -0.612 (inactive) | composite z-score [9]: 0.386 | composite z-score [10]: 0.28

CC(c1ccccc1)C(O)C1C=CC2C(=O)N(c3ccccc3)C(=O)C2N1Nc1ccc(C#N)cc1 (stereo not given)
composite z-score [1]: -0.177 | composite z-score [2]: 0.358 | composite z-score [3]: 0.255 | composite z-score [4]: 0.752 | composite z-score [5]: 1.59 | composite z-score [6]: 1.91 | composite z-score [7]: 1.34 | z-score [8]: -0.948 (inactive) | composite z-score [9]: 1.42 | composite z-score [10]: 0.0139

COc1ccc(CCNC(=O)[C@@H]2c3ccccc3C(=O)N(CC34CC5CC(CC(C5)C3)C4)[C@H]2c2ccc(CO)cc2)cc1
composite z-score [1]: -0.227 | composite z-score [2]: 0.0668 | composite z-score [3]: 0.257 | composite z-score [4]: 0.239 | composite z-score [5]: 0.703 | composite z-score [6]: 1.09 | composite z-score [7]: 1.24 | z-score [8]: -1.89 (inactive) | composite z-score [9]: -0.0095 | composite z-score [10]: 0.0972

CC(C)N1CC=CC23O[C@@H]4C=CCCOC(=O)C4[C@H]2C(=O)N(CCCCCO)[C@@H]3C1=O (stereo not given in full)
composite z-score [1]: -0.0451 | composite z-score [2]: -1.06 | composite z-score [3]: -0.103 | composite z-score [4]: 0.279 | composite z-score [5]: -0.905 | composite z-score [6]: 1.93 | composite z-score [7]: 1.21 | z-score [8]: -0.928 (inactive) | composite z-score [9]: -0.352 | composite z-score [10]: -0.353

CCN(CC)c1ccc(N2CC=CC34O[C@@H]5C=CCOC(=O)[C@@H]5[C@H]3C(=O)N(CCCO)[C@@H]4C2=O)cc1 (stereo not given in full)
composite z-score [1]: 0.515 | composite z-score [2]: 0.15 | composite z-score [3]: -0.062 | composite z-score [4]: -0.679 | composite z-score [5]: -1.04 | composite z-score [6]: 0.986 | composite z-score [7]: 0.391 | z-score [8]: 0.275 (inactive) | composite z-score [9]: -0.504 | composite z-score [10]: 0.0881

CCCCCCc1nc(-c2ccc(OC)nc2)cc2c1[Si](C(C)C)(C(C)C)OC2
composite z-score [1]: -0.0192 | composite z-score [2]: 0.456 | composite z-score [3]: -0.15 | composite z-score [4]: -0.0125 | composite z-score [5]: -0.383 | composite z-score [6]: -0.151 | composite z-score [7]: -0.769 | z-score [8]: 0.366 (inactive) | composite z-score [9]: -0.193 | composite z-score [10]: 0.0306

CC1(C)OC[C@@]23C=C(Br)[C@@H](C[C@H]12)[C@@]1(CO1)C3=O
composite z-score [1]: -0.401 | composite z-score [2]: 0.374 | composite z-score [3]: -0.105 | composite z-score [4]: 0.403 | composite z-score [5]: 0.517 | composite z-score [6]: 0.146 | composite z-score [7]: 0.149 | z-score [8]: -0.468 (inactive) | composite z-score [9]: 0.0965 | composite z-score [10]: -0.0423

CCCC[C@@H]1C[C@H]1[C@@H](NC(=O)Cc1ccccc1)c1ccc(Cl)cc1
composite z-score [1]: 0.409 | composite z-score [2]: 0.469 | composite z-score [3]: 0.428 | composite z-score [4]: 0.671 | composite z-score [5]: 1.63 | composite z-score [6]: 1.72 | composite z-score [7]: 1.19 | z-score [8]: -2.4 (inactive) | composite z-score [9]: 1.46 | composite z-score [10]: -0.193

CCc1cccc(NC(=O)O[C@H]2[C@H](OC(=O)Nc3ccc4c(c3)OCO4)[C@H](OC(=O)Nc3ccc4c(c3)OCO4)[C@@H](OC)O[C@@H]2CO)c1
composite z-score [1]: 0.0053 | composite z-score [2]: 0.052 | composite z-score [3]: -0.0158 | composite z-score [4]: 0.263 | composite z-score [5]: 0.603 | composite z-score [6]: 0.979 | composite z-score [7]: 1.32 | z-score [8]: 4.53 (inactive) | composite z-score [9]: 0.318 | composite z-score [10]: -0.0645

COCCCNC(=O)[C@@H]1c2ccccc2C(=O)N(Cc2cc(C(F)(F)F)cc(C(F)(F)F)c2)[C@H]1c1ccc(CO)cc1
composite z-score [1]: -0.468 | composite z-score [2]: 0.668 | composite z-score [3]: -0.182 | composite z-score [4]: -0.568 | composite z-score [5]: -0.0254 | composite z-score [6]: 0.686 | composite z-score [7]: 0.887 | z-score [8]: 0.309 (inactive) | composite z-score [9]: 1.49 | composite z-score [10]: -0.34

C=C(COC)/C(=C/C[C@@H](OC(C)=O)c1ccccc1OCCO)c1cc(C(=O)OC)ccc1OC
composite z-score [1]: 0.0503 | composite z-score [2]: 0.377 | composite z-score [3]: -0.116 | composite z-score [4]: 0.785 | composite z-score [5]: -0.216 | composite z-score [6]: 1.48 | composite z-score [7]: 1.09 | z-score [8]: -0.657 (inactive) | composite z-score [9]: 0.0581 | composite z-score [10]: -0.374

C=CCNC(=O)[C@H]1[C@@H]2C(=O)O[C@@H](c3ccccc3)[C@@H](c3ccccc3)N2[C@@H](c2ccc(O)cc2)[C@]12C(=O)Nc1ccc(C#CC3=CCCCC3)cc12
composite z-score [1]: -0.713 | composite z-score [2]: 2.01 | composite z-score [3]: -0.0449 | composite z-score [4]: 0.447 | composite z-score [5]: 0.706 | composite z-score [6]: 0.0212 | composite z-score [7]: 1.18 | z-score [8]: -0.195 (inactive) | composite z-score [9]: -0.166 | composite z-score [10]: 0.199

C=CCC(OC(C)=O)[C@@H]1[C@@H](N(Cc2cc3ccccc3o2)C(=O)Cc2ccc(OC)cc2)c2cc(OCCCO)ccc2N1C(=O)Cc1ccc2ccccc2c1 (stereo not given in full)
composite z-score [1]: 0.0169 | composite z-score [2]: -0.94 | composite z-score [3]: -0.0348 | composite z-score [4]: -0.377 | composite z-score [5]: -0.368 | composite z-score [6]: -0.359 | composite z-score [7]: 0.331 | z-score [8]: -0.906 (inactive) | composite z-score [9]: 0.0598 | composite z-score [10]: 0.0505
